According to PubChem BioAssay (Tox21):
Records with an inconclusive call do not appear. The source made the active and inactive calls. Unless noted, calls come from the whole dose curve; as a rule, active = well fitted curve in the direction sought with a large enough effect in the repeat runs; inconclusive = weak or mixed curves; inactive = no such curve, though single readings can be large; an effect the other way counts as inactive or inconclusive.

How the values were obtained:
[1] = qHTS assay for small molecule agonists of the p53 signaling pathway (AID 651631; calls by dose curve; note: nearly all actives have a fitted effect of over 15% in size)
How it was run: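 Beta-lactamase reporter activity under p53 response elements was quantified in HCT-116 cells by FRET fluorescence, following 16 h incubation with test compounds at 37 °C and 2 h substrate development at room temperature.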

[2] = qHTS assay for small molecules that induce genotoxicity in human embryonic kidney cells expressing luciferase-tagged ATAD5 (AID 651632); note: nearly all actives have a fitted effect of over 15% in size
How it was run: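 ATAD5-luc HEK293T, 2,000 cells/well; cpd or DMSO pin-transferred; 16 hr, 37C/5% CO2; Amplite 30 min RT; luminescence.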

[3] = qHTS assay for small molecule agonists of the p53 signaling pathway - cell viability (AID 651633; calls by dose curve;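 note: p53RE-bla HCT reporter cells with a stable beta-lactamase p53 reporter; nearly all actives have a fitted effect of over 30% in size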)
How it was run: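 Viability counter-read: CellTiter-Glo luminescence (30 min, room temperature) in the same p53RE-bla plates. These plates had been exposed to compounds for 16 h at 37 C.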

[4] = qHTS assay for small molecules that induce genotoxicity in human embryonic kidney cells expressing luciferase-tagged ATAD5 - cell viability (AID 651634; calls by dose curve; note: nearly all actives have a fitted effect of over 25% in size)
How it was run: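 Fluorescence from CellTiter-Fluor, reporting protease activity within live cells, served as the viability read-out. HEK293T cells carrying luciferase-tagged ATAD5 had been treated with compound for 15.5 hr at 37C.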

[5] = qHTS assay for small molecule disruptors of the mitochondrial membrane potential - cell viability (AID 720634; calls by dose curve;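 note: human HepG2 liver cancer cells; nearly all actives have a fitted effect of over 20% in size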)
How it was run: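 Cells: HepG2, 2,000/well, attached overnight. Compound 1 hr, 37 C/5% CO2. +m-MPI dye, +CellTiter-Glo 30 min RT. Readout: luminescence (ATP).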

[6] = qHTS assay for small molecule disruptors of the mitochondrial membrane potential (AID 720635)
How it was run: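 Mitochondrial membrane potential tracked with Mito-MPS dye, red aggregates (ex 540/em 590 nm) against green monomers (ex 490/em 535 nm). Compound treatment 1 hr at 37C, dye 30 min in HepG2.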

[7] = qHTS assay to test for compound auto fluorescence at 535 nm (green) in HepG2 cells (AID 720675)
[8] = qHTS assay to test for compound auto fluorescence at 460 nm (blue) in HEK293 cells (AID 720678)
How it was run: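 Cells were seeded and left to adhere for 4-5 hr at 37C. Compounds were then pin-transferred. After an overnight incubation at 37C under 5% CO2, intrinsic fluorescence at 405/460 nm was measured and referenced to triamterene.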

[9] = qHTS assay to test for compound auto fluorescence at 590 nm (red) in HEK293 cells (AID 720679)
How it was run: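 Each well held 2,000 HEK293 cells in medium containing 10% dialyzed FBS. Following 4-5 hr attachment at 37C, 23 nL test compound or DMSO was added; plates sat overnight, and red fluorescence (540/590nm) was recorded.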

[10] = qHTS assay to test for compound auto fluorescence at 460 nm (blue) in HEK293 cell free culture (AID 720681)
How it was run: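 Blue fluorescence (Ex 405/Em 460 nm, triamterene-equivalent) was read immediately after pin transfer of compound or DMSO into medium (DMEM, 10% FBS) without cells.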

[11] = qHTS assay to test for compound auto fluorescence at 535 nm (green) in HEK293 cell free culture (AID 720682)
How it was run: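 Each library compound, or DMSO control, is added by pintool to medium alone, comprising DMEM and 10% FBS. Emission at 535 nm following 485 nm excitation is quantified against fluorescein.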

[12] = qHTS assay to test for compound auto fluorescence at 590 nm (red) in HEK293 cell free culture (AID 720683)
How it was run: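 Red-channel autofluorescence of compounds in culture medium (DMEM, 10% FBS), no cells, measured at 540/590 nm. Rose Bengal sodium is the reference fluorophore for equivalence.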

[13] = qHTS assay to test for compound auto fluorescence at 590 nm (red) in HepG2 cell free culture (AID 720684)
How it was run: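 Plate contents were MEM with 10% FBS plus test compound or DMSO, no cells. Fluorescence was recorded with 540 nm excitation and 590 nm emission.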

[14] = qHTS assay to test for compound auto fluorescence at 460 nm (blue) in HepG2 cell free culture (AID 720685)
How it was run: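 Compound (23 nL) or DMSO pinned into cell-free MEM with 10% FBS; blue fluorescence read at 405/460 nm excitation/emission, expressed as auto-fluorescence equivalency to triamterene.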

[15] = qHTS assay to test for compound auto fluorescence at 535 nm (green) in HepG2 cell free culture (AID 720686)
[16] = qHTS assay to test for compound auto fluorescence at 460 nm (blue) in HepG2 cells (AID 720687)
How it was run: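 Blue-channel autofluorescence (Ex/Em 405/460 nm, triamterene-equivalent) was measured after 1 hr compound exposure at 37 C, 5% CO2. Cells were HepG2, plated overnight at 37 C in MEM plus 10% FBS.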

[17] = qHTS assay to test for compound auto fluorescence at 590 nm (red) in HepG2 cells (AID 720674)
How it was run: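 Red autofluorescence (Ex/Em 540/590 nm, Rose Bengal sodium equivalents) was measured in HepG2 cells, 2,000 per well in MEM plus 10% FBS, plated overnight at 37 C. Readings were taken 1 hr after adding 23 nL compound or DMSO, at 37 C and 5% CO2.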

[18] = target: Glucocorticoid receptor (Homo sapiens) (UniProt P04150); assay: qHTS assay to identify small molecule agonists of the glucocorticoid receptor (GR) signaling pathway (AID 720691; active = well fitted activation curve with a large enough effect in the signal ratio in the repeat runs, not every such curve was filed as active; the % refers to the signal ratio); conditions: GR-bla HeLa, beta-lactamase reporter ratio, 18 h; activation: at 62.4 µM (top of the series)
Sequence of Glucocorticoid receptor (Homo sapiens) (P04150 whole entry, looked up): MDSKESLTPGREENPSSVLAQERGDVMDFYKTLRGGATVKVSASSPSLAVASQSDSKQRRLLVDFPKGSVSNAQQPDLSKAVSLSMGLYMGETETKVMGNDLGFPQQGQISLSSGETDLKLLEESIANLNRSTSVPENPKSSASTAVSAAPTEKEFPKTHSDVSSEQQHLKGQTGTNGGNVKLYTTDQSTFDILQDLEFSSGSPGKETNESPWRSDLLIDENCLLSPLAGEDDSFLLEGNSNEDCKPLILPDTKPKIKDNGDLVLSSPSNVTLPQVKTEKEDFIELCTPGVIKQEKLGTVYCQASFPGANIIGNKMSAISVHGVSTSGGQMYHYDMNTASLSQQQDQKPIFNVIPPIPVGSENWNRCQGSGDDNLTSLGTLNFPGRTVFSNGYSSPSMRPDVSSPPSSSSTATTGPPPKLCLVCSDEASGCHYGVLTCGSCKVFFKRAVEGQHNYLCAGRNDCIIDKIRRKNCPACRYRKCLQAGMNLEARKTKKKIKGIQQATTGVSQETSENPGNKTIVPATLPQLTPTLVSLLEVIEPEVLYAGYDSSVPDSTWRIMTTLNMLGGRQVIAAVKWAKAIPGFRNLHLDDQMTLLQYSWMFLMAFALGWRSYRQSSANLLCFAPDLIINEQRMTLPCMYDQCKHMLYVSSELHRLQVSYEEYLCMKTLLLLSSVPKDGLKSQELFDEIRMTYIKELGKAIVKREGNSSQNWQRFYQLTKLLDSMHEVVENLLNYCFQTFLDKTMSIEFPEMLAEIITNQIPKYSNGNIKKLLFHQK
How it was run: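 Fluorescence intensity from LiveBLAzer B/G FRET substrate (2 h, room temperature) reports beta-lactamase expression driven by the glucocorticoid response element in GR-bla HeLa cells after 18 h compound exposure at 37 C.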

[19] = qHTS assay to test for compound auto fluorescence at 535 nm (green) in HEK293 cells (AID 720680)
[20] = target: Glucocorticoid receptor (Homo sapiens) (UniProt P04150); assay: qHTS assay to identify small molecule antagonists of the glucocorticoid receptor (GR) signaling pathway (AID 720692; active = well fitted inhibition curve with a large enough effect in the signal ratio in the repeat runs, not every such curve was filed as active; the % refers to the signal ratio)
How it was run: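 HeLa GR-bla cells; cmpd + dex 5 nM final, 18 h 37 C; LiveBLAzer B/G FRET substrate 2 h RT; fluorescence intensity read. Antagonist mode, qHTS.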

Measured: Potency

NC(=S)NS(=O)(=O)c1ccc(N)cc1
not listed: [17] | [18] | [19] | [20]
inactive: all other assays above

Cc1ncc(C[n+]2csc(CCOP(=O)(O)O)c2C)c(N)n1
not listed: [11] | [19] | [20]
inactive: all other assays above

NCC1CCC(C(=O)O)CC1 (stereo not drawn)
not listed: [17] | [18] | [19] | [20]
inactive: all other assays above

C[Se]CC[C@H](N)C(=O)O
not listed: [17]
inactive: all other assays above

O=C1C2CC3CC1CC(O)(C3)C2
not listed: [19]
inactive: all other assays above

O=c1[nH]c(=O)n([C@H]2C[C@H](O)[C@@H](CO)O2)cc1/C=C/Br
not listed: [15] | [17]
inactive: all other assays above

CC(=O)Nc1ccc(OC(C)=O)cc1
not listed: [19]
inactive: all other assays above

C1CCc2nnnn2CC1
not listed: [9] | [18] | [20]
inactive: all other assays above

COC1=C(OC)C(=O)C(C/C=C(\C)CC/C=C(\C)CC/C=C(\C)CC/C=C(\C)CC/C=C(\C)CC/C=C(\C)CC/C=C(\C)CC/C=C(\C)CC/C=C(\C)CCC=C(C)C)=C(C)C1=O
not listed: [9]
inactive: all other assays above

c1ccc2c(c1)OCC(CN1CCCCC1)O2 (stereo not drawn)
not listed: [9] | [11] | [16] | [18] | [20]
inactive: all other assays above

O=C(O)COc1ccccc1/C=N/NC(=O)c1ccncc1
not listed: [17] | [18] | [20]
inactive: all other assays above

C=CC1=C(C(=O)O)N2C(=O)[C@@H](NC(=O)/C(=N\O)c3csc(N)n3)[C@H]2SC1 (stereo in doubt)
not listed: [9] | [11] | [18] | [20]
inactive: all other assays above

CN=C(N)NCCC[C@H](N)C(=O)O
not listed: [11] | [17] | [18] | [20]
inactive: all other assays above

CC(=O)Oc1cc(C(F)(F)F)ccc1C(=O)O
not listed: [9]
inactive: all other assays above
